From PubChem
KB-3-1 tox: kills parental KB-3-1 adenocarcinoma cells | Potency, µM (top dose mostly 46.1 µM), usual class: cytotoxic | AID 1347075 | 400,000 tested, 1.4% active | KB-3-1 viability, CellTiter-Glo ATP luminescence, 72 h; further: on the % scale 0 is the no-effect control and ±100 the full control effect; nearly all actives have a fitted effect of over 60% in size
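Cytotoxicity measured as CellTiter-Glo luminescence after 72 h at 37 C. Compound titrations were pinned onto drug-naive KB-3-1 parental adenocarcinoma cells grown in DMEM with 10% FBS, and normalized data fitted to concentration-response curves.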
KB-V1 MDR tox: kills drug-selected multidrug resistant KB-V1 cells | 400,000 tested, 3.4% active | KB-V1 MDR cells viability, CellTiter-Glo, 72 h | Potency, µM (titrated, usually from 46.1 µM), actives largely listed as cytotoxic; further: on the % scale 0 is the no-effect control and ±100 the full control effect; nearly all actives have a fitted effect of over 60% in size
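Readout: CellTiter-Glo luminescence, 10 min after addition. Cells: KB-V1 MDR subline, 72 h at 37 degrees C with compound. Analysis: corrected, normalized data fitted to concentration-effect curves.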
SW480 rereplic: inducers of DNA re-replication in SW480 colon cancer cells; SW480 DNA re-replication, Hoechst DNA content imaging, 48 h; Potency, µM (doses to about 46.1 µM), without a hit: at the highest dose re-replication activation, hits mostly activators; 340,000 tested, 1.8% active; further: % of control where 0% means no effect; nearly all actives have a fitted effect of over 55% in size
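SW480 cells exposed to compounds for 48 hr at 37 C, 5% CO2, then Hoechst-stained 40 min. Nuclear DNA content imaged by fluorescence scanning (405 nm excitation, 500-530 nm emission); re-replication scored as increased high-intensity nuclei.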
RORgamma inh: ROR gamma (mouse) transcription inhibition. 310,000 tested, 5.4% active. Potency, µM (titrated, usually from 53.6 µM), without a hit: top-dose activity change, negative = inhibition, hits mostly inhibitors. Drosophila S2 Gal4-RORgamma UAS-luciferase reporter, 20 h; further: on the % scale 0 is the no-effect control and ±100 the full control effect; nearly all actives have a fitted effect of over 60% in size
Target sequence (P51450 whole entry, looked up, the tested form may be a part): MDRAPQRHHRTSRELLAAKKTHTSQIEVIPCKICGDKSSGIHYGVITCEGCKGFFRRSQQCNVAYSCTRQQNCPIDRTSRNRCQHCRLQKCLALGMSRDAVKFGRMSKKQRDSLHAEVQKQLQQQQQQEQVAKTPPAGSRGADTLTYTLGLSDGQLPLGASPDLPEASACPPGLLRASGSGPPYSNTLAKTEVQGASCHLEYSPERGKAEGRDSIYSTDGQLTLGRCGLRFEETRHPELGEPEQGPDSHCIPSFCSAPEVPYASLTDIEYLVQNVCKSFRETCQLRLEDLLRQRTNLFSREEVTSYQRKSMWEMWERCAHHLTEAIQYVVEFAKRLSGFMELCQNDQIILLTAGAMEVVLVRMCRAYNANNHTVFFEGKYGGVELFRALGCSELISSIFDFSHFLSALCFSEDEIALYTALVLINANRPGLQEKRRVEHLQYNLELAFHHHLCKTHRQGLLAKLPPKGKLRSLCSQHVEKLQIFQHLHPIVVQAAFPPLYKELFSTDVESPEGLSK
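Read-out: Photinus luciferase luminescence; inhibitors lower reporter signal. Insect Schneider cells with Gal4-ROR gamma fusion under metallothionein promoter, UAS reporter; 700 uM final copper sulfate induction, 20 hr, ambient temperature.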
Gal4-VP16 FLuc: counter-screen for ROR gamma inhibitors: Gal4-VP16 reporter; AID 2546; Potency, µM (top dose mostly 53.6 µM), for the others: at the top dose activity, negative = inhibition, usual class: inhibitors; 310,000 tested, 3.5% active; Drosophila S2 Gal4-VP16 UAS-luciferase, luminescence, 20 h;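 further: Gal4-VP16 expression switched on by copper sulfate through the metallothionein promoter; on the % scale 0 is the no-effect control and ±100 the full control effect; nearly all actives have a fitted effect of over 50% in size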
MCF10A rerep: induces DNA re-replication in MCF 10a normal breast cells. Potency, µM (titrated, usually from 46.1 µM), without a hit: top-dose activity, positive = re-replication, actives largely listed as activators. MCF 10A DNA re-replication, Hoechst nuclear intensity, 48 h. AID 624296. 350,000 tested, 2.9% active; further: % of control where 0% means no effect; nearly all actives have a fitted effect of over 50% in size
* marks the source's active call; other numbers are inactive results; [ ] = remark or other dose. Sampled rows, rich in hits. Any-hit rate of the full collection: about 10%. The call rests on the fitted dose curve; in most records, active means well fitted curve in the direction sought with a large enough effect; inconclusive means small, poorly fitted or top-dose-only effect, or another doubt; inactive means no such curve, though single readings can be large; an effect the other way counts as inactive or inconclusive. Potency means the concentration at half of the fitted maximal effect.

CC(=O)N1CCC2(CC1)CC(=O)c1cc(Cl)ccc1O2 was read as KB-3-1 tox inactive, KB-V1 MDR tox inactive, SW480 rereplic 2.3µM* and MCF10A rerep 1%.
COc1cc(OC)c(C2C=CC(=O)CC2)c(OC)c1 (stereo not drawn) was read as KB-3-1 tox inconclusive and KB-V1 MDR tox inactive.
`O=[N+]([O-])c1ccc(N2CCN(c3ccc(F)cc3)CC2)cc1` gave KB-3-1 tox inactive, KB-V1 MDR tox inactive, SW480 rereplic -1%, RORgamma inh 7%, Gal4-VP16 FLuc -13% and MCF10A rerep 4%.
O=C(C[n+]1cccc2cc(Cl)ccc21)c1ccc(Br)cc1 was read as KB-3-1 tox inconclusive and KB-V1 MDR tox inactive.
`CN1C2CCC1/C(=C\c1ccccc1F)C(=O)/C2=C/c1ccccc1F` gave KB-3-1 tox inconclusive, KB-V1 MDR tox 13µM*, SW480 rereplic 12%, RORgamma inh -29%, Gal4-VP16 FLuc 11% and MCF10A rerep inconclusive.
`CC(C)(CN1CCNCC1)NS(=O)(=O)c1ccc(Cl)cc1` gave KB-3-1 tox 21µM*, KB-V1 MDR tox inactive, SW480 rereplic 4% and MCF10A rerep 12µM*.
Screening Cc1ccc(C)n1-c1nnc(N2CCCC(C(=O)NCc3ccc(F)cc3)C2)s1 (stereo not drawn) returned KB-3-1 tox inactive and KB-V1 MDR tox inactive.
`COc1ccc(-n2c(-c3ccc(Cl)cc3Cl)n[nH]c2=S)c(OC)c1` gave KB-3-1 tox inactive, KB-V1 MDR tox inactive, SW480 rereplic -1%, RORgamma inh 4µM*, Gal4-VP16 FLuc 6.3µM* and MCF10A rerep 22%.
O=C(O)CCc1ccc(-c2ccc(Cl)cc2)o1 was read as KB-3-1 tox inactive, KB-V1 MDR tox inactive, SW480 rereplic inconclusive, RORgamma inh inconclusive, Gal4-VP16 FLuc inconclusive and MCF10A rerep 21µM*.
Screening CCN(CC)S(=O)(=O)c1ccc2c(c1)nc(CCC(=O)Nc1ccccc1Cc1ccccc1)n2CC returned KB-3-1 tox inactive, KB-V1 MDR tox 21µM*, SW480 rereplic inconclusive, RORgamma inh -3%, Gal4-VP16 FLuc 3% and MCF10A rerep 22%.
For c1cnc2nc3c4ccccc4c4ccccc4c3nc2c1 the results were KB-3-1 tox inactive, KB-V1 MDR tox inactive, SW480 rereplic 23µM* and MCF10A rerep 10µM*.
For CCC(=O)c1c(O)cc(O)cc1O the results were SW480 rereplic 2%, RORgamma inh 30%, Gal4-VP16 FLuc -4% and MCF10A rerep -4%.
Screening COc1cc(OC)cc(-c2sc3ccc(OC)cc3c2C#CC2(N)CCCCC2)c1 returned KB-3-1 tox inconclusive, KB-V1 MDR tox inconclusive, SW480 rereplic 18µM* and MCF10A rerep 15µM*.
Screening CCCCn1c(=O)n(Cc2cccc(F)c2)c(=O)c2c1ncn2Cc1ccco1 returned KB-3-1 tox inactive, KB-V1 MDR tox inconclusive, SW480 rereplic -1%, RORgamma inh 3.2µM*, Gal4-VP16 FLuc inconclusive and MCF10A rerep 16%.
`COc1ccc(C2=CC(c3ccccc3Cl)n3nc(-c4ccc(C)cc4)nc3N2)cc1` (stereo not drawn) gave KB-3-1 tox inactive and KB-V1 MDR tox inactive.
`CC(=O)Nc1ccc(NC(=O)COc2c(C)cc(Br)cc2C)cc1` gave KB-3-1 tox inactive, KB-V1 MDR tox inactive, SW480 rereplic -40%, RORgamma inh 2%, Gal4-VP16 FLuc 5% and MCF10A rerep -35%.
For N#CC1=C(N)C(C#N)(C#N)C(c2cccnc2)C2CCCC=C12 (stereo not drawn) the results were RORgamma inh inconclusive and Gal4-VP16 FLuc 2%.
For NC(=O)c1ccccc1NC(=O)/C=C/C(=O)O the results were KB-3-1 tox inactive, KB-V1 MDR tox inactive, SW480 rereplic -11%, RORgamma inh 28%, Gal4-VP16 FLuc 1% and MCF10A rerep 2%.
Screening O=S(=O)(c1ccccc1)N(Cc1nc(-c2ccccc2)no1)C1CCCCC1 returned KB-3-1 tox 26µM*, KB-V1 MDR tox 10µM*, SW480 rereplic 4%, RORgamma inh 9%, Gal4-VP16 FLuc -11% and MCF10A rerep 27%.
CC(C)(C)c1ccc2c(c1)OC(C(=O)N/N=C\c1ccc[nH]1)CO2 (stereo not drawn) was read as KB-3-1 tox inactive, KB-V1 MDR tox inactive, SW480 rereplic 5%, RORgamma inh 7.9µM*, Gal4-VP16 FLuc 5µM* and MCF10A rerep 0%.
Cc1c(OCC(=O)NC2CC(C)(C)NC(C)(C)C2)ccc2c1oc(=O)c1ccccc12 was read as KB-3-1 tox inactive, KB-V1 MDR tox inactive, SW480 rereplic 13µM*, RORgamma inh -12%, Gal4-VP16 FLuc -7% and MCF10A rerep 2%.
Screening Cc1cccc(NC(=S)NC(=O)CCc2ccccc2)c1 returned KB-3-1 tox inactive, KB-V1 MDR tox inactive, SW480 rereplic -5%, RORgamma inh 10µM*, Gal4-VP16 FLuc inconclusive and MCF10A rerep inconclusive.
S=c1[nH]nc(-c2cc(-c3ccccc3)n[nH]2)n1/N=C/C(Br)=C/c1ccccc1 was read as KB-3-1 tox 15µM*, KB-V1 MDR tox inconclusive, SW480 rereplic inconclusive, RORgamma inh inconclusive, Gal4-VP16 FLuc inconclusive and MCF10A rerep 3.3µM*.
NC(=O)c1cccc(Nc2nc(C(N)C3CCCCC3)cs2)n1 (stereo not drawn) was read as KB-3-1 tox inactive and KB-V1 MDR tox inactive.
O=C1c2ccccc2C(=O)N1CCCc1c[nH]c2ccc(Cl)cc12 was read as KB-3-1 tox inconclusive, KB-V1 MDR tox 21µM*, SW480 rereplic -100%, RORgamma inh inconclusive, Gal4-VP16 FLuc 3% and MCF10A rerep 1%.
For O=C(CN1C(=O)CCc2cc(S(=O)(=O)N3CCOCC3)ccc21)Nc1cccc(Cl)c1 the results were KB-3-1 tox inactive and KB-V1 MDR tox inactive.
N#Cc1ccc(S(=O)(=O)N2CCC(C(=O)N3CCN(Cc4ccc5c(c4)OCO5)CC3)CC2)cc1 was read as KB-3-1 tox inactive, KB-V1 MDR tox inconclusive, SW480 rereplic -25% and MCF10A rerep -1%.
For O=C(Nc1ccc2ccccc2c1)c1cccc2ccccc12 the results were KB-3-1 tox inactive, KB-V1 MDR tox inactive, SW480 rereplic 1% and MCF10A rerep 15%.
